Results taken from PubChem BioAssay AID1159580 (chemical genetic matrix, 2015).
The whole screen tested about 5,500 compounds, of which about 2,000 (36%) were called active. About 18% were inconclusive and are not listed. Rule as the data show it: active = normalized growth mostly below about 0.91 (no sharp cut-off); inconclusive = no clear call, values can overlap the other calls; inactive = mostly above about 0.92. This is one part of the list.

Assay: chemical genetic growth profiling, strain panel (AID 1159580);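 also: tested at 20 µM; growth read once vehicle control cultures reached saturation at 30 °C; 1 = growth at the plate median or of vehicle wells; lower values mean less growth of the strain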
Settings: growth OD

Measured: normalized growth

COc1cc(-c2coc3cc(O[C@@H]4O[C@H](CO)[C@@H](O)[C@H](O)[C@H]4O)c(OC)c(O)c3c2=O)cc(O)c1OC
inactive: S. cerevisiae deletion strains, locus YJR066W, strain TOR1, active compounds read low 0.988 | S. cerevisiae deletion strains, locus YKL009W, strain mrt4, active compounds read low 1.02 | S. cerevisiae deletion strains, locus YKL068W, active compounds read low 0.995 | S. cerevisiae deletion strains, locus YKL085W, strain MDH1 (second series), active compounds read low 0.997 | S. cerevisiae deletion strains, locus YKL085W, strain MDH1, active compounds read low 0.997 | S. cerevisiae deletion strains, locus YKL160W, strain elf1, active compounds read low 0.993 | S. cerevisiae deletion strains, locus YKR001C, strain vps1, active compounds read low 1.01 | S. cerevisiae deletion strains, locus YKR026C, strain gcn3, active compounds read low 0.997 | S. cerevisiae deletion strains, locus YKR091W, strain srl3, active compounds read low 1 | S. cerevisiae deletion strains, locus YLL001W, strain dnm1, active compounds read low 0.965 | S. cerevisiae deletion strains, locus YLL026W, active compounds read low 0.995 | S. cerevisiae deletion strains, locus YLL041C, strain sdh2, active compounds read low 1 | S. cerevisiae deletion strains, locus YLR027C, strain aat2, active compounds read low 0.997 | S. cerevisiae deletion strains, locus YLR039C, strain RIC1, active compounds read low 1.02 | S. cerevisiae deletion strains, locus YLR058C, strain SHM2, active compounds read low 1.01 | S. cerevisiae deletion strains, locus YLR102C, strain apc9, active compounds read low 0.994 | S. cerevisiae deletion strains, locus YLR113W, strain HOG1, active compounds read low 0.975 | S. cerevisiae deletion strains, locus YLR221C, strain rsa3, active compounds read low 0.993 | S. cerevisiae deletion strains, locus YLR258W, strain gsy2, active compounds read low 0.984 | S. cerevisiae deletion strains, locus YLR262C, strain YPT6 (second series), active compounds read low 1 | S. cerevisiae deletion strains, locus YLR262C, strain YPT6, active compounds read low 1 | S. cerevisiae deletion strains, locus YLR268W, strain sec22, active compounds read low 1.03 | S. cerevisiae deletion strains, locus YLR320W, strain mms22, active compounds read low 0.986 | S. cerevisiae deletion strains, locus YLR330W, strain CHS5, active compounds read low 1.01 | S. cerevisiae deletion strains, locus YLR342W, strain FKS1 (second series), active compounds read low 1.05 | S. cerevisiae deletion strains, locus YLR342W, strain FKS1, active compounds read low 0.994 | S. cerevisiae deletion strains, locus YLR357W, strain rsc2, active compounds read low 0.956 | S. cerevisiae deletion strains, locus YLR370C, strain arc18, active compounds read low 1 | S. cerevisiae deletion strains, locus YLR371W, strain rom2, active compounds read low 1.01 | S. cerevisiae deletion strains, locus YLR384C, strain iki3, active compounds read low 0.988 | S. cerevisiae deletion strains, locus YLR418C, strain cdc73, active compounds read low 1.02 | S. cerevisiae deletion strains, locus YML016C, strain PPZ1, active compounds read low 0.981 | S. cerevisiae deletion strains, locus YML032C, strain rad52, active compounds read low 1.01 | S. cerevisiae deletion strains, locus YML120C, strain ndi1, active compounds read low 0.99 | S. cerevisiae deletion strains, locus YML124C, strain tub3, active compounds read low 0.99 | S. cerevisiae deletion strains, locus YMR058W, strain fet3, active compounds read low 0.998 | S. cerevisiae deletion strains, locus YMR078C, strain ctf18, active compounds read low 0.981 | S. cerevisiae deletion strains, locus YMR125W, strain sto1, active compounds read low 0.99 | S. cerevisiae deletion strains, locus YMR129W, active compounds read low 0.996 | S. cerevisiae deletion strains, locus YMR205C, strain PFK2, active compounds read low 0.981 | S. cerevisiae deletion strains, locus YMR223W, strain ubp8, active compounds read low 1 | S. cerevisiae deletion strains, locus YMR231W, strain pep5, active compounds read low 0.997 | S. cerevisiae deletion strains, locus YMR307W, strain GAS1, active compounds read low 1.04 | S. cerevisiae deletion strains, locus YNL067W, strain RPL9B, active compounds read low 0.994 | S. cerevisiae deletion strains, locus YNL071W, strain lat1, active compounds read low 1.01 | S. cerevisiae deletion strains, locus YNL128W, strain TEP1, active compounds read low 1.01 | S. cerevisiae deletion strains, locus YNL183C, strain NPR1, active compounds read low 0.962 | S. cerevisiae deletion strains, locus YNL209W, strain ssb2, active compounds read low 0.989 | S. cerevisiae deletion strains, locus YNL233W, strain BNI4, active compounds read low 1 | S. cerevisiae deletion strains, locus YNL248C, strain rpa49, active compounds read low 0.988 | S. cerevisiae deletion strains, locus YNL250W, strain rad50, active compounds read low 0.964 | S. cerevisiae deletion strains, locus YNL271C, strain bni1, active compounds read low 0.978 | S. cerevisiae deletion strains, locus YNL298W, strain CLA4, active compounds read low 0.989 | S. cerevisiae deletion strains, locus YNL307C, strain MCK1, active compounds read low 0.99 | S. cerevisiae deletion strains, locus YNL322C, strain KRE1 (second series), active compounds read low 0.977 | S. cerevisiae deletion strains, locus YNR049C, strain mso1, active compounds read low 1.01 | S. cerevisiae deletion strains, locus YNR052C, strain pop2, active compounds read low 0.964 | S. cerevisiae deletion strains, locus YOL012C, strain htz1 0.807 | S. cerevisiae deletion strains, locus YOL147C, strain pex11, active compounds read low 1.01 | S. cerevisiae deletion strains, locus YOR001W, strain rrp6, active compounds read low 0.948 | S. cerevisiae deletion strains, locus YOR061W, strain CKA2, active compounds read low 0.999 | S. cerevisiae deletion strains, locus YOR069W, strain VPS5, active compounds read low 0.986 | S. cerevisiae deletion strains, locus YOR070C, strain gyp1, active compounds read low 1.01 | S. cerevisiae deletion strains, locus YOR080W, strain dia2, active compounds read low 0.988 | S. cerevisiae deletion strains, locus YOR083W, strain WHI5, active compounds read low 1.02 | S. cerevisiae deletion strains, locus YOR106W, strain vam3, active compounds read low 0.98 | S. cerevisiae deletion strains, locus YOR136W, strain idh2, active compounds read low 0.992 | S. cerevisiae deletion strains, locus YOR144C, strain elg1, active compounds read low 0.996 | S. cerevisiae deletion strains, locus YOR184W, strain ser1, active compounds read low 1.05 | S. cerevisiae deletion strains, locus YOR231W, strain MKK1, active compounds read low 1.05 | S. cerevisiae deletion strains, locus YOR265W, strain rbl2, active compounds read low 1.01 | S. cerevisiae deletion strains, locus YOR270C, strain vph1, active compounds read low 1.02 | S. cerevisiae deletion strains, locus YOR290C, strain snf2, active compounds read low 1 | S. cerevisiae deletion strains, locus YOR316C, strain cot1, active compounds read low 0.985 | S. cerevisiae deletion strains, locus YPL051W, strain arl3, active compounds read low 0.961 | S. cerevisiae deletion strains, locus YPL055C, strain LGE1, active compounds read low 1.05 | S. cerevisiae deletion strains, locus YPL078C, strain atp4, active compounds read low 0.993 | S. cerevisiae deletion strains, locus YPL106C, strain sse1, active compounds read low 0.962 | S. cerevisiae deletion strains, locus YPL240C, strain hsp82, active compounds read low 1 | S. cerevisiae deletion strains, locus YPL256C, strain CLN2, active compounds read low 1.02 | S. cerevisiae deletion strains, locus YPR119W, strain clb2, active compounds read low 0.982 | S. cerevisiae deletion strains, locus YPR141C, strain kar3, active compounds read low 0.977 | S. cerevisiae deletion strains, locus YPR163C, strain tif3, active compounds read low 0.986 | S. cerevisiae deletion strains, locus YPR167C, strain met16, active compounds read low 0.993 | S. cerevisiae deletion strains, strain wtn01, active compounds read low 1.01 | S. cerevisiae strains, strain wild type, active compounds read low 1.01
